Screens as filed in PubChem BioAssay.
This excerpt belongs to a sample that is enriched for hits.
IDE exosite inh – exo-site inhibitors of human IDE, primary screen, biochemical, fluorescence anisotropy, probe displacement. purified IDE, FL-6b probe fluorescence polarization; active compounds read low. z-score at 20 µM. actives 6.3% (n = 17,000);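 active = z-score of -3 or lower, meaning strong loss of probe binding signal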;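 also: His-tagged human IDE residues 42-1019 made in E. coli with 30 nM FL-6b probe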
Target sequence (P14735 42-1019 limits assumed): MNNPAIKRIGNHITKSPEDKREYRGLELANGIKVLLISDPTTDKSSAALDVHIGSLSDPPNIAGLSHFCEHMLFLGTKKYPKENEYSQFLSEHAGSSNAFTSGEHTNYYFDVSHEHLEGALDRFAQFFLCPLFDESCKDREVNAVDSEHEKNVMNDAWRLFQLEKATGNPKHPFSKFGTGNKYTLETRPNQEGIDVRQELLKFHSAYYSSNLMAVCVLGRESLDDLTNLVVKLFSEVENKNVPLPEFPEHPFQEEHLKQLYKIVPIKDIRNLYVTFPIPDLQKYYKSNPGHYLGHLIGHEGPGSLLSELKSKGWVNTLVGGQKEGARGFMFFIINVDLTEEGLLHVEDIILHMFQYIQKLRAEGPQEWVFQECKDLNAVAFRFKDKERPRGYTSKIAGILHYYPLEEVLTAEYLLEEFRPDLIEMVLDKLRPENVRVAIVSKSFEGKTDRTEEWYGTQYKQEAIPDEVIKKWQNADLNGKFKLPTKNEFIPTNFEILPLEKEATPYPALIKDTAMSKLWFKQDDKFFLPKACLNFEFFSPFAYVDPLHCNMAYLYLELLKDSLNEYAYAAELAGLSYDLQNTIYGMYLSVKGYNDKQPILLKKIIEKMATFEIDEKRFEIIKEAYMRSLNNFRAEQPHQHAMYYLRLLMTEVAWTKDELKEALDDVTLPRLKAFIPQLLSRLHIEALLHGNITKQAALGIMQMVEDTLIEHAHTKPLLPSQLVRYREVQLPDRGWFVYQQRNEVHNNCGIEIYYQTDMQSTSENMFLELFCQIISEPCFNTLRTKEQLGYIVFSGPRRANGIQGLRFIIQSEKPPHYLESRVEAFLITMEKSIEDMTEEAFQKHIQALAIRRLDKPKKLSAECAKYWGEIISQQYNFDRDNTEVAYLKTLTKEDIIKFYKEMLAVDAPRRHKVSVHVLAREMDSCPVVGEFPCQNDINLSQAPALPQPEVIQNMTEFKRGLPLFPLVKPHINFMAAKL
Numbers without * were called inactive.

SMILES	IDE exosite inh
O=C(Cc1ccccn1)N1CC(=O)N2[C@H](C1)[C@H](c1ccc(C#CC3CC3)cc1)[C@@H]2CO	0.55
CCC(=O)N1CC2(CCN(C(=O)Nc3ccccc3F)CC2)c2c([nH]c3cc(OC)ccc23)[C@H]1CO	1.2
CN1C(=O)c2cc(NC(=O)Nc3ccc(Cl)cc3)ccc2OC[C@H]2O[C@@H](CC(=O)NCCN3CCCCC3)CC[C@@H]21	-4.7*
CCS(=O)(=O)Nc1ccc2c(c1)C(=O)N(C)[C@@H]1CC[C@H](CC(=O)NCc3ccccc3F)O[C@H]1CO2	-0.77
O=C(Nc1ccccc1F)N1CCCCN2[C@H](CO)[C@@H](c3ccc(C#Cc4ccccc4)cc3)[C@@H]2C1	-0.69
CN1C(=O)c2cc(NS(C)(=O)=O)ccc2OC[C@@H]2O[C@H](CC(=O)N3CCOCC3)CC[C@@H]21	-1.5
Cc1ccc(-c2ccc([C@H]3[C@@H](CO)N4C(=O)CN(C(=O)CN5CCOCC5)C[C@@H]34)cc2)cc1	-0.81
O=C(C[C@@H]1CC[C@@H](NC(=O)c2ccc3c(c2)OCO3)[C@@H](CO)O1)NCc1ccc(Oc2ccccc2)cc1	0.28
COc1ccccc1CNC(=O)C[C@H]1C=C[C@@H](NC(=O)CC2CC2)[C@H](CO)O1	0.65
N#C[C@@H]1[C@H](c2ccc(C3=CCCCC3)cc2)[C@H](CO)N1C(=O)Nc1ccccc1F	0.64
COc1cccc(-c2ccc([C@@H]3[C@@H](CO)N4C(=O)CN(C(=O)C5CC5)C[C@H]34)cc2)c1	-5.2*
Cc1ccccc1-c1ccc([C@@H]2[C@H](CO)N3CCCCN(C(=O)CN4CCOCC4)C[C@@H]23)cc1	-14*
O=C(C[C@@H]1CC[C@@H]2[C@H](COC[C@H](O)CN2C(=O)c2ccc3c(c2)OCO3)O1)NC1CCC1	0.18
O=S(=O)(Cc1ccccc1)N1CCCCN2[C@@H](CO)[C@H](c3ccc(C#Cc4ccccc4)cc3)[C@@H]2C1	2.5
N#C[C@H]1[C@@H](c2ccccc2C2=CCCC2)[C@H](CO)N1C(=O)NC1CCCCC1	-1.4
CC(=O)N1[C@H](CO)[C@H](c2ccccc2)[C@@H]1CN(C(=O)c1ccccc1)C(C)C	1.3
CS(=O)(=O)N1CCCCN2[C@@H](CO)[C@H](c3ccc(C4=CCCC4)cc3)[C@@H]2C1	-0.46
OC[C@H]1[C@H](c2ccc(C#Cc3ccccc3)cc2)[C@H]2CN(CC3CCOCC3)CCCCN21	-0.67
O=C(C[C@H]1C[C@@H]2c3cc(NC(=O)c4cccnc4)ccc3O[C@@H]2[C@H](CO)O1)NCc1cc(F)ccc1F	-0.09
COc1ccc2c3c(n(C)c2c1)[C@H](CO)N(C)CC31CCN(C(=O)c2cccnc2)CC1	-0.19
O=C(C1CCCCC1)N1CC(=O)N2[C@H](CO)[C@H](c3ccc(-c4ccccc4F)cc3)[C@@H]2C1	-1.7
O=C(c1ccc2c(c1)OCO2)N1C[C@@H]2[C@H](c3ccccc31)[C@H](CO)N2Cc1cccnc1	-0.049
C[C@H](NC(=O)C[C@@H]1CC[C@H]2[C@@H](COc3ccc(NS(=O)(=O)c4ccc(Cl)cc4)cc3C(=O)N2C)O1)c1ccccc1	-0.47
O=C(CN1CCOCC1)N1CCCCN2[C@@H](CO)[C@H](c3ccc(C#Cc4ccccc4)cc3)[C@@H]2C1	-7.1*
COc1ccccc1-c1ccc([C@H]2[C@H](CO)N3CCCCN(C(=O)NC4CCCC4)C[C@@H]23)cc1	-12*
SMILES	IDE exosite inh
CCS(=O)(=O)Nc1ccc2c(c1)C(=O)N(C)[C@@H]1CC[C@H](CC(=O)NCc3ccc(OC)cc3)O[C@H]1CO2	0.06
CCS(=O)(=O)N1CCCCN2[C@H](CO)[C@H](c3ccc(C#Cc4ccccn4)cc3)[C@@H]2C1	-0.051
O=C(Cc1ccncc1)N1CC[C@@H]2[C@H]1c1cc(-c3ccccc3F)ccc1N[C@@H]2CO	0.0065
Cc1ccccc1-c1ccc([C@H]2[C@@H](CO)N3C(=O)CN(C(=O)c4ccccc4)C[C@@H]23)cc1	-8.3*
COc1cccc(-c2ccc([C@H]3[C@@H](CO)N4C(=O)CN(C(=O)C5CCOCC5)C[C@@H]34)cc2)c1	-4.5*
N#C[C@@H]1[C@@H](c2ccccc2C2=CCCCC2)[C@H](CO)N1C(=O)C1CCOCC1	0.41
CCCC#Cc1ccc([C@H]2[C@H](CO)N3C(=O)CN(C(=O)NCCC)C[C@@H]23)cc1	-0.63
COc1ccc(NC(=O)N2CCCCN3[C@@H](CO)[C@H](c4ccc(-c5ccccc5F)cc4)[C@@H]3C2)cc1	-0.77
COCCNC(=O)[C@@H]1[C@@H](CO)[C@@H]2Cn3c(cccc3=O)[C@H]1N2S(=O)(=O)c1ccccc1C	-1.3
COc1ccccc1NC(=O)N1CC(=O)N2[C@H](C1)[C@H](c1ccc(-c3cccc(C)c3)cc1)[C@@H]2CO	-1.8
COc1ccccc1-c1ccc([C@@H]2[C@@H](C#N)N(C(=O)C3CCC3)[C@@H]2CO)cc1	-12*
N#C[C@@H]1[C@@H](c2ccc(-c3ccccc3F)cc2)[C@H](CO)N1C(=O)C1CC1	-3.1*
O=C(C[C@H]1C[C@H]2c3cc(NS(=O)(=O)c4ccccc4)ccc3O[C@H]2[C@H](CO)O1)N1CCOCC1	0.12
Cc1ccc(-c2ccccc2[C@@H]2[C@H](C#N)N(C(=O)c3cccc(F)c3)[C@H]2CO)cc1	0.43
COc1ccccc1-c1ccc([C@@H]2[C@H](CO)N3CCCCN(C(=O)CN4CCOCC4)C[C@@H]23)cc1	-15*
O=C(C[C@@H]1C[C@H]2c3cc(NC(=O)C4CCOCC4)ccc3O[C@H]2[C@H](CO)O1)NCCN1CCCCC1	-0.18
COCC(=O)N1CC(=O)N2[C@@H](CO)[C@@H](c3ccc(-c4ccccc4C)cc3)[C@@H]2C1	-13*
O=C(C1CCOCC1)N1CC(=O)N2[C@H](CO)[C@@H](c3ccc(-c4ccccc4F)cc3)[C@H]2C1	2.9
O=C(C1CC1)N1CC(=O)N2[C@H](CO)[C@@H](c3ccc(C#Cc4cccc(F)c4)cc3)[C@H]2C1	-3.1*
CN(C)C(=O)c1cccc(-c2ccc([C@@H]3[C@H](C#N)N(C(=O)C4CC4)[C@H]3CO)cc2)c1	3.5
C[C@@H]1CCCCO[C@@H](CN(C)S(=O)(=O)c2cn(C)cn2)[C@@H](C)CN([C@@H](C)CO)C(=O)c2cc(NC(=O)Nc3cccc4ccccc34)ccc2O1	-4.2*
COc1cccc(NC(=O)N[C@@H]2C=C[C@@H](CC(=O)NCc3ccncn3)O[C@H]2CO)c1	1.7
O=C(C[C@@H]1CC[C@@H]2[C@H](COC[C@@H](O)CN2C(=O)Nc2ccc(F)cc2)O1)NC1CCC1	-0.083
N#C[C@@H]1[C@H](c2ccccc2C2=CCCC2)[C@@H](CO)N1C(=O)C1CCOCC1	-0.31
O=C(NC[C@@H]1[C@@H](c2ccccc2)[C@H](CO)N1C(=O)Cc1cccnc1)C1CCC1	0.39
O=C1CCCCn2nncc2COC[C@H](Cc2ccccc2)N1	-0.91
Cc1cccc(-c2ccc([C@H]3[C@H](CO)N4C(=O)CN(S(=O)(=O)c5cccc(F)c5)C[C@@H]34)cc2)c1	1.1
CN1C(=O)c2cc(NC(=O)Cc3cccs3)ccc2OC[C@H]2O[C@@H](CC(=O)NCc3ccc(-c4ccccc4)cc3)CC[C@H]21	-0.38
COc1cccc(S(=O)(=O)Nc2ccc3c(c2)C(=O)N(C)[C@H]2CC[C@H](CC(=O)NCC4CCCCC4)O[C@@H]2CO3)c1	-0.74
